The source of these data is PubChem BioAssay AID1347426 (Functional Genomics Laboratory (NCATS/FGL), 2020).

The campaign covered roughly 31,000 sequences. About 1,400 (4.5%) were called active. Many of the other results were omitted from the sample, so actives are more common in it than they were. A number with no mark means an inactive call.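 The calls were made as follows: active = median seed-adjusted z-score above 1 or below -1; inactive = the rest.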

A short description of the test: Novel Modifiers of Survival Motor Neuron (SMN) Protein: Gene Identification via Genome-wide siRNA Screen.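 Also: luminescence tracks full-length SMN protein made from the SMN2 reporter.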 The settings on record: HEK293T SMN2-luciferase reporter, siRNA knockdown, 72 h; actives lie on both sides. In outline:
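Genome-wide siRNA screen (10418 genes, 3 siRNAs each, 1 pmol per well) by reverse transfection in HEK293T cells stably carrying an SMN2-luciferase reporter; luminescence after 72 hours, normalized to negative-control siRNA, log10-transformed, MAD-scored.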
Turning to GCGCAUCUAUCAACCCAAUTT against MLNR, the median seed-adjusted z-score is -0.038. Take GACUCGUUGUUGGUCUAAATT against MAP3K7: the median seed-adjusted z-score is -0.23. For GGACAUCUAUGUUAUAUGUTT against TRIM65, the median seed-adjusted z-score is -0.599.

Consider GAGCAGUUCGAACACCUUATT against RBM4B, for which the median seed-adjusted z-score was -0.251. CAGCAGUUAUGGACCAGUUTT against AMD1: the median seed-adjusted z-score was -0.211.

CAGUGUUCGUUCAACCCUATT against ZNF665: the median seed-adjusted z-score is 1.13 (active).

Consider GGGAUGUUCUUAGAAGUUUTT against BIK, for which the median seed-adjusted z-score was 0.0492. In the case of GAAGAACCCUGGUCUUUCATT against CARD14, the median seed-adjusted z-score is -0.104.

On to GCUCAACUCUCAUUCGGCATT against ZNF550, for which the median seed-adjusted z-score is 0.131.

In the case of GGAUCGGGUGUAUCAACAATT against SRP54, the median seed-adjusted z-score is 0.203. For GAUGAUUCGUUGGUAUCUATT against GRIA2, the median seed-adjusted z-score was -1.02 (active).

As for GUGACCAUCUUGGACAUUATT against CELSR1, the median seed-adjusted z-score was -0.466. With AGUCAGAGUUGAACAGGUATT against AREG, the median seed-adjusted z-score was 0.104. The result for CGAAAAACCAUAGACUACATT against WDR33 reads 3.27 (active). Take CAUUGUAGAUUACUCAGAATT against RHOT1: the median seed-adjusted z-score is -0.189. On to GCCUGAAACUGGAGCCUCATT against SLC3A2, for which the median seed-adjusted z-score is -0.0428. With CCUAUGACAUGUUUCCAGATT against MAP4K2, the median seed-adjusted z-score is -0.439.

With GGAUUGAAGGUGUUCACUATT against PZP, the median seed-adjusted z-score was -0.878. Regarding GCCUCCCAGAUGAUCGUCATT against SLC6A13, the median seed-adjusted z-score is 0.267. Then CCAUCUCUUUGGUAGUACUTT against TBC1D23, with 0.0932; and GGAAUGGAAUGAUCGGUGATT against GRIN2A, with 0.025; and CGCCCAACCUUACUACCUUTT against TXNDC14, with -2.39 (active). Consider CGCGGAAACUUGUCCCUAUTT against SP2, for which the median seed-adjusted z-score is -0.617.

Turning to GGAGGCACCUCUCAAGAUATT against THRAP3, the median seed-adjusted z-score was -0.852. CCAGGUUUAUGUAGAAGUUTT against NMI: the median seed-adjusted z-score is 0.982.

For GCACUUACGAUGACCGGCATT against TNFAIP1, the median seed-adjusted z-score was 0.0766. In the case of GGUCUUUACUGGAUUCAGATT against SERINC3, the median seed-adjusted z-score was 0.29. Take GCAUCUGAAGACUCAGGCATT against TAZ: the median seed-adjusted z-score was 0.0549. The result for CCUCAUAAGUGUAAGAUAUTT against ZNF799 reads -1.02 (active); that for GAUCUACCCUGCUCACGAUTT against ETHE1, 0; that for GAACGAAAGGUCCUCAGUATT against SPATA21, -1.03 (active). Take CCACUAGUGAAACAACCAATT against PCLO: the median seed-adjusted z-score was -0.734. As for GGUCAAAUCAGCAAAGGUUTT against RNF25, the median seed-adjusted z-score is -0.0826.

As to GCAAAAAGAGCGAUCAGAATT against CNDP1, the median seed-adjusted z-score was 0.203.

Regarding GCGGAAAGGUGGACUUUGATT against CABP2, the median seed-adjusted z-score was 0.323. Then GAGUACAUGUACUACCUGATT against RFX1, with 0.818. Consider CAUCAACGAAGGAAAUAUATT against CD27, for which the median seed-adjusted z-score is 0.5.

On to GGAUGUGGUAGUACAGAAATT against PSMD2, for which the median seed-adjusted z-score is -1.44 (active). The result for GCUCUCAUAUCAUUCCAUUTT against PPIL5 reads 0; that for GCAUGACCUCUGUAAGGGATT against ANK1, -0.282.

Take GGAUUCUUGUUGGACUAAUTT against RHBDD1: the median seed-adjusted z-score was 0.00277. CUCUCUUAGUGUCCUUAGATT against PCDHGC4: the median seed-adjusted z-score was 0.301.

Take GGAUCUGCUUUCGAACCUATT against MBOAT1: the median seed-adjusted z-score is -1.22 (active). The result for ACUCCAUCCUGAACCCUCATT against USP49 reads 0.549; that for CCGUAGCAAUAGUAGGUGUTT against UBA5, -0.105. The result for CCUACACCAUGAUCGGAAATT against KIF26B reads -0.153; that for GAGUGAUCAGAGACCGAAATT against IARS, -0.198. Then GCUUCAUGACAUCCGCAAATT against CTSL3, with 1.07 (active).

For GGGACUCAGUACUUCCAUATT against SLC39A8, the median seed-adjusted z-score is 0.265.

On to GACCAUGAAUUUCAUUGUATT against MYLK3, for which the median seed-adjusted z-score was 0.316. On to GGCUGAAAUUGUAACCCUATT against TPD52L3, for which the median seed-adjusted z-score was 0.552.

As for GGAGAGAGGUCCAGUCUGATT against BIRC7, the median seed-adjusted z-score was -1.44 (active). In the case of GAGUCGAGUUUGAUGAAGATT against GSTA4, the median seed-adjusted z-score is -0.848. As for GGAACUUACGAUGCAGGAATT against GALNT13, the median seed-adjusted z-score is -0.0149. Take GGCCUUACCCUAAAUCGAATT against RARB: the median seed-adjusted z-score is 0.409.

On to GGAUGAGAAGGAUAAUGAUTT against IRF6, for which the median seed-adjusted z-score is -1.79 (active). Consider CCACGAAGAAUGGAUUGAATT against TRIO, for which the median seed-adjusted z-score was 0.42. The result for CCACCCUACUAUGCGCACATT against GJA3 reads 0.833. For ACAAGACUUAUGCAAGAUATT against XRCC6BP1, the median seed-adjusted z-score is 0.128. For GAAGGAUGGGUGGACGUAATT against NALCN, the median seed-adjusted z-score was -0.266. Take CAUUCGGUAUUUUAUUCUATT against SNRPD1: the median seed-adjusted z-score is -2.97 (active). For the sequence GGGACUAGCUCUUCGCAUATT against PTGER3, the median seed-adjusted z-score was -0.321. The result for CCACGUGUCUAACACCAAUTT against KRT79 reads 0.338. As for CCAGGAGAUCUUUGCCUUUTT against SLC4A3, the median seed-adjusted z-score is -0.7. With GCAAAUACGUGUAGACCUATT against EXOSC9, the median seed-adjusted z-score was -0.00796. Turning to CUAUAAAUGUAAACGAUGUTT against ZNF442, the median seed-adjusted z-score was 1.06 (active). For the sequence CUCUAUGAAUAUUGUAUUATT against BUD31, the median seed-adjusted z-score was 0.0554. As for GGACAACCAUCUUCAAAGATT against ZKSCAN5, the median seed-adjusted z-score is -0.229. Consider GCUCAUUCCUUCUACAAUUTT against CACNA1G, for which the median seed-adjusted z-score was 0.436.

Take GCCUUGAUGCUGAUCAUCATT against MEP1B: the median seed-adjusted z-score is 1.46 (active). Consider GGACAAUCCUUUCAUUAAUTT against HTR3C, for which the median seed-adjusted z-score is -0.221. For CCAUCCUGGAAAUACCCUATT against SERPINA12, the median seed-adjusted z-score is -0.382. GCUCUGAGGGAGUAUCGAATT against TROVE2: the median seed-adjusted z-score was 0.399. Then GAAUCUAUGAGCUUCGAAATT against PSMB5, with -1.37 (active); and ACAACUUCAUAUCCAGCUUTT against ISLR2, with 0.263. Consider GGAUGUUUUUCGAAGGAUATT against RHEB, for which the median seed-adjusted z-score is -0.387. For the sequence CCAUGUUCAGUUCCAAGGATT against CORO1A, the median seed-adjusted z-score is 0.569. With GUGUAGCACUGACCAAGAATT against RCAN3, the median seed-adjusted z-score was 0.544. Take CAAUAGGAUUGGUCACCAATT against PNPT1: the median seed-adjusted z-score is 0.0729.

Regarding CGAUCGACUCGGUGACUUUTT against COL7A1, the median seed-adjusted z-score was 1.08 (active).

For GGACUUGGAUUCGAGGAUATT against COL15A1, the median seed-adjusted z-score was 0.161. Turning to CGAGAAGAGGAUUAAAGGATT against HAND1, the median seed-adjusted z-score was 0.161.

For AGUUCAUCGAUGACAUGGATT against COL6A2, the median seed-adjusted z-score is 0.0119. In the case of GCAGAUAAGAUCAAGAUCATT against SRPK3, the median seed-adjusted z-score was -0.643. Then CAGAGACUGUUAUCCAUUUTT against SLC25A36, with 0.134; and GGACAAGAAUUUUGCCUUUTT against U2AF2, with 2.14 (active). For ACAGCAUUGUCAUUAGACATT against UBR5, the median seed-adjusted z-score was 0.114.

GUUCAGCACUCAUUAGACATT against ZNF17: the median seed-adjusted z-score is 0.579. Then GGAUGGACAUGUCAAAUCUTT against RBL1, with -0.0547; and CAUCAAUGGUCAUAAUGCATT against HNRNPA2B1, with 1.33 (active). For the sequence CCUCUUCCACCGCUACUUCTT against TREX2, the median seed-adjusted z-score was -0.918. With UCAGCUUCAGCUUAACUGATT against TUBA1B, the median seed-adjusted z-score is 0.0888. Consider UCACUGUGGUGUAUUUUAATT against PDP2, for which the median seed-adjusted z-score was -0.0726.

With GCUAAGAAGAGAUAAUGAATT against MLKL, the median seed-adjusted z-score is 0. Take GGAUAGUUACUGACCGGGATT against NCL: the median seed-adjusted z-score is 1.33 (active). CAGCCGCUCUCGUCAAUGUTT against GGTLC2: the median seed-adjusted z-score is -0.288.

UCCCAAACCUUCACCAUCATT against THAP8: the median seed-adjusted z-score is -0.872. Consider CCAUCGAGUUCAUCGAUAATT against DUSP8, for which the median seed-adjusted z-score is -0.0326.

With GAGUGUGACUGGUAAAGUUTT against SMNDC1, the median seed-adjusted z-score is -1.54 (active).

As for GGACUACAAAGUCGACCAATT against NDUFB10, the median seed-adjusted z-score is -0.39. As for AUACUGACUUCAUAGAAAATT against RGS2, the median seed-adjusted z-score was 0.00236.

For AGCAGGCUUUGAUCAUUGATT against FKBP6, the median seed-adjusted z-score is -1.12 (active).

As for ACAAAAUUGCUACAUCAAATT against ECHDC1, the median seed-adjusted z-score was 0.554. Turning to CCAUAACGGUGGAUGAGUATT against MPPED2, the median seed-adjusted z-score is 0.418. With CCAGCUUAGUUCAAUAUGATT against GABRA4, the median seed-adjusted z-score was 0.549. Then CAGUGCUACUUGGAAUGUUTT against RHOJ, with -0.304; and CAGGAUAUCGAAUCCCUAATT against PPFIA2, with 0.176. Then GGAGUUCAUCCGUCAAGUUTT against BIRC3, with -0.644. As for CCACGUAACUAUCAUAAGATT against TLL1, the median seed-adjusted z-score was 0.396.
